In PubChem BioAssay:

Assay: COS7 lysate on small-molecule microarray, probe aHis, 635 nm (AID 1123);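 note: z-score combines 667nm fluorescence intensity with signal-to-noise per printed compound spot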
Details: COS7 cell lysate, fluorescence, higher = more signal

In order of falling composite z-score:
1. COC(=O)[C@@]1(Cc2ccc(F)cc2)[C@H]2c3cc(C(=O)N4CCCC4)n(CCO)c3C[C@H]2CN1C(=O)c1ccccc1  3.45
2. Cc1ccc(S(=O)(=O)N2[C@@H](c3ccccc3)C(C(=O)O)=CC[C@H]2c2ccc(C#N)cc2)cc1  3.18
3. COCCn1c(C(=O)N2CCCC2)cc2c1C[C@H]1CN(C(=O)c3ccccc3)[C@@](Cc3ccccc3)(C(=O)OC)[C@@H]21  3.14
4. COC(=O)[C@@]1(Cc2ccccc2)[C@@H]2[C@@H](CC(=O)[C@H]2CC(=O)C(=O)N(C)C)CN1C(=O)c1ccccc1  2.87
5. O=C1NC(=O)C2C1C=CC(C(O)c1ccc(F)cc1)N2Nc1ccccn1 (stereo not given)  2.77
6. [N-]=[N+]=NCc1ccccc1C[C@]1(C(=O)NCc2ccccc2)N=C(c2ccc(OCCCO)cc2)O[C@H]1c1ccccc1CN=[N+]=[N-]  2.67
7. C=CC[C@]1(C(=O)NCCCOC)N=C(c2ccc(OCCCO)cc2)O[C@H]1c1ccccc1  2.66
8. C=C(CC1([C@@H](NP(=O)(c2ccccc2)c2ccccc2)[C@H]2C[C@@H]2CCN(C(=O)OCC)S(=O)(=O)c2ccc(C)cc2)CC1)c1ccccc1  2.65
9. O=C1O[C@H](c2ccccc2)[C@H](c2ccccc2)N2[C@H]1[C@@H](C(=O)N1CCN(c3ncccn3)CC1)[C@]1(C(=O)Nc3ccccc31)[C@H]2c1ccc(O)cc1  2.48
10. CCc1cccc(NC(=O)O[C@H]2[C@H](OC(=O)Nc3ccc4c(c3)OCO4)[C@H](OC(=O)Nc3ccc4c(c3)OCO4)[C@@H](OC)O[C@@H]2CO)c1  2.46
11. O=C1C2C=CC(C(O)C(c3ccccc3)c3ccccc3)N(Nc3ccccc3)C2C(=O)N1c1ccccc1 (stereo not given)  2.17
12. COC(=O)c1ccc([C@H](NC(=O)c2ccccc2)[C@]2(C)C[C@H]2C2CCCCC2)cc1  1.89
13. COCCCNC(=O)[C@@]1(Sc2ccc(C)cc2)CC(=O)N(C2CCCCC2)[C@@H]1c1ccc(CO)cc1I  1.8
14. COc1cc2c(cc1O)C(c1ccc(CN3CCCC3)cc1)N(Cc1cccc(OC(F)(F)F)c1)CC2 (stereo not given)  1.72
15. COC(=O)[C@@]1(Cc2ccc(OC)cc2)[C@H]2c3cc(C(=O)N(C)C)n(Cc4ccsc4Br)c3C[C@H]2CN1C(=O)c1ccccc1  1.65
16. CC(C)CNC(=O)[C@@H]1c2ccccc2C(=O)N(Cc2ccccc2Cl)[C@H]1c1ccc(CO)cc1  1.57
17. O=C1NC(=O)C2C1C=CC(C(O)c1cccc(O)c1)N2Nc1ccc(Cl)cc1Cl (stereo not given)  1.4
18. C=C(COC)/C(=C/C[C@H](OC(=O)c1ccncc1)c1cccc(OCCO)c1)c1cnc2ccccc2c1  1.21
19. COCCOC(=O)N1C(=O)[C@@]2(c3cc(C#CC4=CCCCC4)ccc31)[C@H](c1ccccc1OCCO)N1[C@H](c3ccccc3)[C@H](c3ccccc3)OC(=O)[C@H]1[C@@H]2C(N)=O  1.14
20. COc1ccc([Si](C)(C)[C@H]2[C@H](CCO)O[C@@]3(C(=O)N(Cc4ccccc4)c4ccc(N(C=O)c5ccccc5)cc43)[C@@H]2C)cc1  0.929
21. NC(=O)N1C(=O)C2C(C1=O)C1C=C(CCCO)C2C(c2ccc(CN3CCCC3)cc2)N1Cc1cccc(OC(F)(F)F)c1 (stereo not given)  0.904
22. CCCCCCCCCCC(O)C1C=CC2C(=O)N(C)C(=O)C2N1N1CCCCC1 (stereo not given)  0.879
23. COCCOC(=O)N1C(=O)[C@@]2(c3cc(C#Cc4ccc(OC)cc4)ccc31)[C@H](C(=O)Nc1nc3ccccc3s1)[C@H]1C(=O)O[C@H](c3ccccc3)[C@H](c3ccccc3)N1[C@@H]2c1ccccc1OCCO  0.874
24. C=CCOC(=O)[C@H]1[C@@H]2C(=O)O[C@@H](c3ccccc3)[C@@H](c3ccccc3)N2[C@@H](c2ccc(OCCOC(=O)[C@H]3C[C@H]4C(=O)NCC(=O)N4[C@H]3c3ccc(O)cc3)cc2)[C@]12C(=O)Nc1ccc(I)cc12  0.737
25. CC[C@H](C)C(=O)O[C@H]1CC[C@]2(C)C3=C(CCC2C1(C)C)[C@]1(C)CC[C@H]([C@H](C)CCCC(C)C)[C@@]1(C)CC3 (stereo not given in full)  0.627
26. C=CCC(OC(C)=O)[C@@H]1[C@@H](N(Cc2cc3ccccc3o2)C(=O)Cc2ccc(OC)cc2)c2cc(OCCCO)ccc2N1C(=O)Cc1ccc2ccccc2c1 (stereo not given in full)  0.491
27. CCCCNC(=O)c1ccc(C#C[Si](C)(C)C)c(OC(C)=O)c1  0.353
28. C=CCC(OC(C)=O)[C@@H]1[C@@H](N(Cc2cc3ccccc3o2)C(=O)c2ccc(-c3ccccc3)cc2)c2cc(OCCCO)ccc2N1C(=O)c1ccc2ccccc2n1 (stereo not given in full)  0.23
29. C=CCC(OC(C)=O)[C@@H]1[C@@H](N(Cc2cccc3ccccc23)C(=O)c2ccc(-c3ccccc3)cc2)c2cc(OCCCO)ccc2N1C(=O)c1ccc2ccccc2n1 (stereo not given in full)  0.181
30. C=C(CCCC)C(=O)CC[C@H](OC(C)=O)c1ccccc1OCCO  0.0794
31. CCCCC(=C=CC[C@@H](O)c1ccc(OCCO)cc1)C[C@@H](O)c1ccccn1  -0.0207
32. [N-]=[N+]=NCc1ccccc1C[C@]1(C(=O)O)COC(c2ccc(OCCCO)cc2)=N1  -0.0577
33. CCCC[C@H]1OB(O)C[C@H]2C1=C(COC)C[C@H]1C(=O)C=CC(=O)[C@H]12  -0.279
34. COCC1=C([C@H](O)CCc2ccccc2)[C@H](CO)n2c(=O)n(-c3ccccc3)c(=O)n2C1  -0.303
35. CC1CC/C=C\[C@H]2OC34C=CCN(c5ccc(Cl)cc5)C(=O)[C@H]3N(CCCO)C(=O)[C@]4(C)C2C(=O)O1 (stereo not given in full)  -0.42
